Hits are enriched below; roughly 12% of the tested compounds scored in any of these assays.
HP1b binding inh: blocks HP1-beta chromodomain binding to methylated histone tails; AID 540317; AlphaScreen HP1-beta / biotin-H3K9me3 peptide binding; hit rate 0.56% among 390,000; Potency, µM (top dose mostly 114 µM), inactives show top-dose activity change, negative = inhibition, usual class: inhibitors; P83916; also: nearly all actives have a fitted effect of over 70% in size
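Compound inhibition of the preformed complex between 50 nM HP1-beta and 50 nM biotinylated H3K9me3 peptide was read by AlphaScreen. Buffer was PBS pH 7.4 with 0.01% Tween-20. Incubations ran 30 min at room temperature, with 10 ug/mL donor/acceptor beads.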
JMJD2A Tudor: JMJD2A Tudor domain (human) inhibition | AlphaScreen JMJD2A-Tudor / H3K4me3 peptide binding | O75164 | Potency, µM (highest dose often 114 µM), without a hit: at the top dose activity change, negative = inhibition, most hits filed as inhibitors | hit rate 4.4% among 390,000; also: % is scaled to controls: 0 for no effect and ±100 for the full control effect; nearly all actives have a fitted effect of over 50% in size
Sfp PPTase inh: blocks B. subtilis Sfp PPTase activity; Potency, µM, without a hit: largest response in the series, negative = inhibition, actives largely listed as inhibitors; AID 1490; hit rate 3.5% among 310,000; Biochemical Sfp PPTase activity, qHTS; Q9F4F7;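 also: the enzyme is Sfp with the accession as filed and its product quenches rhodamine fluorescence; 0% = enzyme reaction without inhibitor and -100% = no enzyme wells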
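With Hepes-Na pH 7.6 buffer containing 10 mM MgCl2, Sfp (15 nM) modified BHQ-2-YbbR (12.5 uM) using rhodamine-CoA (5 uM). Two reads 30 minutes apart at 525/598 nm yielded each well's rate.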
BAZ2B inh: blocks human BAZ2B; AlphaScreen BAZ2B-H3K14Ac peptide displacement; Potency, µM (doses to about 114 µM), for the others: at the top dose activity change, negative = inhibition, hits mostly inhibitors; hit rate 4.4% among 360,000; AID 504333; also: % is scaled to controls: 0 for no effect and ±100 for the full control effect; nearly all actives have a fitted effect of over 60% in size
Target sequence (Q9UIF8 whole entry, looked up): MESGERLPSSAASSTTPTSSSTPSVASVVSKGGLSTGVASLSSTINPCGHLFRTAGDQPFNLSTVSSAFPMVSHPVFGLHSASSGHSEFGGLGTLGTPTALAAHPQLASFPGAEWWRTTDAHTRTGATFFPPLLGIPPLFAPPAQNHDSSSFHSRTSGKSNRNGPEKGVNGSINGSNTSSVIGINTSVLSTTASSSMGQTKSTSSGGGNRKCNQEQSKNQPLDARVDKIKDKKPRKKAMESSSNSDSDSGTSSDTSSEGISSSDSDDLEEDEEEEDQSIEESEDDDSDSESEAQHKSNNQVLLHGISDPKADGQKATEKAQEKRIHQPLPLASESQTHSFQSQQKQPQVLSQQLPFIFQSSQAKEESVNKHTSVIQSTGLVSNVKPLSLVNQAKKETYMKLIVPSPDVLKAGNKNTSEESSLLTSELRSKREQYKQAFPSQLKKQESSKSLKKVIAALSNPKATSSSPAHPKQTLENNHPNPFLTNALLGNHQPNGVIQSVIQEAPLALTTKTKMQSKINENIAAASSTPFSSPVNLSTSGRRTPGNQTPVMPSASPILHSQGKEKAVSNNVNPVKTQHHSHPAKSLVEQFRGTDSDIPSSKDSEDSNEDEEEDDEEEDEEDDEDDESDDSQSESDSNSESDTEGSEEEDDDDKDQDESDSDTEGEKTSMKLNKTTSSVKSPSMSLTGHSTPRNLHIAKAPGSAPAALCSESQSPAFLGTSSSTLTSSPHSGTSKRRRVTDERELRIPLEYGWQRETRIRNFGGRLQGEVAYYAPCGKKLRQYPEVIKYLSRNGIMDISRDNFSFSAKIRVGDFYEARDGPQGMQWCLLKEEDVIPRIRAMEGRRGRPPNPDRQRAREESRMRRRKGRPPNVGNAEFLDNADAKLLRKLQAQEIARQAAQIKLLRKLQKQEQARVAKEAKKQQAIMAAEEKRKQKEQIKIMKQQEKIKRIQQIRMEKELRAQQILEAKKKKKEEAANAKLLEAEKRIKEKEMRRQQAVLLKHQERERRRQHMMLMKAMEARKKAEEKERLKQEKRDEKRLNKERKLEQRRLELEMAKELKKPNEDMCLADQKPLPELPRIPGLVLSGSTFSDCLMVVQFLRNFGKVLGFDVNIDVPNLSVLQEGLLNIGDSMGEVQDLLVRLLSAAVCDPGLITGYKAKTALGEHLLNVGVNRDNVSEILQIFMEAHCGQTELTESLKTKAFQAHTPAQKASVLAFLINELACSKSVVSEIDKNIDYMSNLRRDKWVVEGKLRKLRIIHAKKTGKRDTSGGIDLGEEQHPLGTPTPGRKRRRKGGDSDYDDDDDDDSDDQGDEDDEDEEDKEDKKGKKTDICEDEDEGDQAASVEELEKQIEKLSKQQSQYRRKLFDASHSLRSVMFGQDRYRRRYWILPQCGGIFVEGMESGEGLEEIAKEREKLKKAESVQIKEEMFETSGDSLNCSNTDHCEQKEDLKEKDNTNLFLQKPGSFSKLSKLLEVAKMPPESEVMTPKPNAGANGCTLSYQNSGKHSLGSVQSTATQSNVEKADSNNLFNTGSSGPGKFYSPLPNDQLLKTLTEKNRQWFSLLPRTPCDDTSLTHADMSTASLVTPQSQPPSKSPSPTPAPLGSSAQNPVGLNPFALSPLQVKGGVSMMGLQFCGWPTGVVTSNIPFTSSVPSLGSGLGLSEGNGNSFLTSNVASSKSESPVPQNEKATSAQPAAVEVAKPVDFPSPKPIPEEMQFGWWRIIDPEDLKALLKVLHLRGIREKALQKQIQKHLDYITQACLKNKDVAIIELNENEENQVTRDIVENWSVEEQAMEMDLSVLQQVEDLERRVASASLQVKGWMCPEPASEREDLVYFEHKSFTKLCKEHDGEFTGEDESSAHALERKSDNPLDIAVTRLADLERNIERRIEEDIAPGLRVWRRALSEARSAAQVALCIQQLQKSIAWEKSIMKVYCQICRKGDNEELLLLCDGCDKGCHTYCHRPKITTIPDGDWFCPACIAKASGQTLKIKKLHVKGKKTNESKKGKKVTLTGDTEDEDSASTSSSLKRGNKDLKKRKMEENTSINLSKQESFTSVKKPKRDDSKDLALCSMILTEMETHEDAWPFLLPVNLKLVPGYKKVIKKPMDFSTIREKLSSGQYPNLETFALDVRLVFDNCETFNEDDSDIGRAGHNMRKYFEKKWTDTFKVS
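Compounds, titrated to a top concentration of 110 uM, were incubated 30 min at room temperature with preformed BAZ2B/acetyl-K14 H3 peptide complex (50 nM each). Proximity signal was measured by AlphaScreen after 20 min with beads.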
G9a inh: inhibitors of human histone lysine methyltransferase G9a | Q96KQ7 | G9a H3K9 monomethylation, AlphaScreen, 2 h | Potency, µM (highest dose often 102 µM), inactives show top-dose activity, negative = inhibition, hits mostly inhibitors | hit rate 8.8% among 350,000 | AID 504332; also: % is scaled to controls: 0 for no effect and ±100 for the full control effect; nearly all actives have a fitted effect of over 75% in size
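Enzyme 20 nM + cpd, 15 min RT; add b-H3K9 pep 500 nM / SAM 20 uM; 2 h RT; anti-H3K9me1 Ab 0.5 ug/mL + SA donor / anti-rabbit acceptor beads 20 ug/mL each, 10 min; AlphaScreen read.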
* hit, by the source's call; ? = inconclusive; / = not tested or not shown; ! = not confirmed by another sample; [ ] = dose if it differs, or a comment. Calls follow the shape of the dose curve; as a rule, active = well fitted curve in the direction sought with a large enough effect; inconclusive = small, poorly fitted or top-dose-only effect, or another doubt; inactive = no such curve, though single readings can be large; an effect the other way counts as inactive or inconclusive. Potency is read from the fitted curve at half-maximal effect.

SMILES | HP1b binding inh | JMJD2A Tudor | Sfp PPTase inh | BAZ2B inh | G9a inh
CCCCCc1c2c(cc(O)c1C(=O)O)OC(=O)c1cc(C(=O)CCCC)c(OC)cc1O2 | 4.5% | ? | -24.8% | / | /
N#CCSc1nnc(-c2ccccc2)c(-c2ccccc2)n1 | -6.2% | -29.4% | 3.8% | -34.7% | ?
CCC(=O)N1CCCc2cc(S(=O)(=O)N3CCC(C(=O)NCc4ccc(F)cc4)CC3)ccc21 | -4.5%[57 µM] | 56.2µM* | / | -4.6% | 13.2%[59 µM]
O=C(O)c1cccc(S(=O)(=O)Nc2ccc3[nH]c(=O)[nH]c3c2)c1 | 68.2% | -19.0% | 6.4% | -32.2% | 7.2%[59 µM]
COc1ccc(C(=O)CSc2nnc(NC(=O)C3CC(=O)N(c4ccccc4C)C3)s2)cc1 (centres undefined) | 8.3% | -10.6% | -14.3% | 4.9% | 35.5µM*
CC(C)c1nnc(N2C(=O)c3oc4ccccc4c(=O)c3C2c2ccco2)s1 (centres undefined) | 18.4% | -10.8% | -26.3% | 10.0% | 2.2%[59 µM]
CN(C)CCSc1nc2cc(S(=O)(=O)N3CCCCC3)ccc2o1 | 17.8% | -22.9% | / | / | /
Cc1nn(-c2ccc(C(=O)O)cc2)c(C)c1Cl | 46.6% | -2.7% | 14.6% | -22.4% | -32.9%
CC1(C)Cc2c(sc3nnn(Cc4ccccc4)c(=O)c23)CO1 | 23.6% | 6.5% | -20.8% | -7.2% | 12.6µM*
N#CCCN1CCN(S(=O)(=O)c2ccc(S(=O)(=O)NCC3CCCO3)cc2)CC1 (centres undefined) | 9.2% | -10.0% | 6.6% | -4.1% | 1.2%[59 µM]
Oc1ccc(N=Nc2c(O)ccc3ccccc23)cc1 | ? | 10µM* | ? | 6.31µM* | 8.91µM*
N/C(Cc1ccc([N+](=O)[O-])cc1)=N\OC(=O)c1ccc([N+](=O)[O-])cc1 | ? | ? | -0.7% | ? | 8.91µM*
C(=N\N1CCN(C2c3ccccc3-c3ccccc32)CC1)/c1ccncc1 | ? | 44.7µM* | 1.9% | 35.5µM* | ?
CCOC(=O)Cc1csc(NC(=O)c2cc(OC)cc(OC)c2)n1 | 25.0% | 79.4µM* | 3.3% | 7.8% | 16.4%[59 µM]
Cc1c(NC(=O)c2ncn[nH]2)cccc1-c1nc2ccccc2s1 | -29.4% | ? | -13.2% | 25.1µM* | ?
CC(C)(C#N)c1cc(Cn2cncn2)cc(C(C)(C)C#N)c1 | / | / | 15.4% | -3.3% | 28.2%[59 µM]
COc1ccc(NC(=O)CN(C)C(=O)c2ccc3c(c2)S(=O)(=O)N=C2CCCCCN23)cc1 | 21.0% | -17.5% | 18.8% | -2.1% | 35.0%
CCn1c(/C=C/c2cc[n+](C)cc2)nc2ccccc21 | 8.4% | ? | -1.3% | ? | 35.5µM*
Cc1ccc(CN2C(=O)C3(c4ccccc42)N(c2cccc(F)c2)C(=O)CS3(=O)=O)cc1 (centres undefined) | 3.8% | -18.4% | / | 1.1%[57.1 µM] | ?
C=CCSc1ncnc2c1oc1nc3c(cc12)COC(C)(C)C3 | 35.8% | 2.0% | 13.5% | -0.8% | -2.4%
CCN(CC)c1ccc(/C=N/N2CCN(Cc3ccccc3)CC2)cc1 | ? | 22.4µM* | -17.2% | 14.1µM* | 10µM*
COc1ccc(C2=NN(C(=O)COc3ncnc4ccccc34)C(c3ccco3)C2)cc1 (centres undefined) | 17.7% | -21.0% | -17.3% | -26.2% | ?
COc1ccc(/C=N/NC(=O)COc2ccc3ccccc3c2)c(C(=O)O)c1OC | 19.6% | 50.1µM* | 14.2% | -11.2% | -5.6%[59 µM]
COc1ccccc1N1CCN(C(=O)c2ccc3nc(-c4ccco4)c(-c4ccco4)nc3c2)CC1 | -29.2% | ? | -7.2% | ? | 10µM*
COc1ccc(NCc2cccn2-c2nnc(N3CCC(C)CC3)s2)c(OC)c1 | ? | 28.2µM* | / | ? | 5.62µM*
SMILES | HP1b binding inh | JMJD2A Tudor | Sfp PPTase inh | BAZ2B inh | G9a inh
COc1cc2nc(CN3CCN(C(c4ccccc4)c4ccccc4)CC3)[nH]c(=O)c2cc1OC | / | / | 9.7% | 0.0% | 7.9%[59 µM]
COc1ccccc1NC(=O)C1=C(C)Nc2nc(SCc3cccc(F)c3)nn2C1c1ccc(C(=O)O)cc1 (centres undefined) | 29.9% | -17.4% | / | 50.1µM* | 8.0%[12.7 µM]
O=C(O)CCCCCN1C(=O)C(O)=C(C(=O)/C=C/c2ccccc2)C1c1ccccc1[N+](=O)[O-] (centres undefined) | 14.3% | ? | ? | -17.1% | -6.4%[0.501 µM]
O=[N+]([O-])c1ccc(-c2nnc3n2CCCCC3)cc1 | -1.6% | -13.4% | 3.8% | -2.4% | 60.0%
CN1CCC(N(C)S(=O)(=O)c2ccc(NC(=O)COc3cccc(C(F)(F)F)c3)cc2)CC1 | 4.8% | -24.1% | / | -36.4% | ?
CC1=NN(c2ccc(Cl)c(C(=O)O)c2)C(=O)C1 | -37.8% | 56.2µM* | 12.9% | -25.7% | 50.1µM*
Cc1cc(S(=O)(=O)Nc2ccc(N3CCOCC3)cc2)ccc1Br | -0.4% | ? | 8.5% | ? | 39.8µM*
COc1ccc(C)cc1Nc1n[n+](-c2ccccc2)c(-c2ccc(C(=O)O)cc2)s1 | -7.6% | 35.5µM* | 56.2µM* | 39.8µM* | 10µM*
CC(=O)c1cc(NC(=O)c2ccc(Cl)cc2)c(=O)oc1/C=C/N(C)C | 30.8% | 0.6%[57.1 µM] | 56.2µM* | -10.7% | ?
CCc1ccc(OCCOCC(O)CNC2CCCC2)cc1 (centres undefined) | 17.5% | -0.7% | 5.4% | 1.3% | 7.3%
O=C(Nc1cc([N+](=O)[O-])ccc1N1CCOCC1)c1cccs1 | 30.2% | -23.7% | 4.0% | -2.3% | 10.3%
Cc1cc(C)c2oc(C(=O)Nc3c(C(=O)c4ccc(F)cc4)oc4ccccc34)cc(=O)c2c1 | 84.5% | -8.3% | / | 21.3% | 15.6%[59 µM]
CCN1CCN(c2ncc(C(=O)Nc3ccccc3C(=O)OC)c3ccccc23)CC1 | -0.8% | -29.9% | 0.0% | -10.1% | 3.6%[0.501 µM]
CC(=O)Nc1ccc(S(=O)(=O)NCCCCNS(=O)(=O)c2ccc(NC(C)=O)cc2)cc1 | 15.6% | -9.5% | 13.5% | -0.6% | 5.3%
CC(=O)C1=C(O)C(=O)N(c2ccc(O)cc2)C1c1ccccc1[N+](=O)[O-] (centres undefined) | -3.1% | -7.5% | 35.5µM* | -27.9% | 14.1µM*
Cn1c(=O)c2[nH]c(CCC3CCCC3)nc2n(C)c1=O | 15.7% | -31.2% | / | / | /
Cc1ccc(N2C(=O)c3n[nH]c(C)c3C2c2cccnc2)cc1 (centres undefined) | 33.0% | -6.0% | 6.6% | -7.7% | 50.1µM*
CS(=O)(=O)c1ncc(Cl)c(C(=O)Nc2ccc3ccccc3c2)n1 | 41.3% | 2.8% | 12.6µM* | -36.5% | 10µM*
O=[N+]([O-])c1cccc2c3c([nH]c12)CCCC3 | ? | -29.2% | 17.9% | ? | 8.91µM*
CCOc1cc(/C=C\[N+](=O)[O-])ccc1OCC(=O)Nc1ccccc1C | 41.3% | -10.6% | 2µM* | 10.8% | ?
C=CCC1=C/C(=C\c2c(N)n3nc(CC(=O)N4CCCC4)sc3nc2=O)C=C(OC)C1=O | 41.7% | -2.3% | 5.5% | 79.4µM* | 20.1%[0.0925 µM]
O=C(CCc1ccccc1)Nc1ccccc1F | 28.0% | 12.7% | 1.8% | -2.9% | 7.8%[59 µM]
C#CCOCCOCCOCCNc1nc(N2CCN(C(=O)[C@H](CCC(=O)O)n3cc(CN)nn3)CC2)nc(N2CCN(C(=O)[C@H](CCCN=C(N)N)n3cc(C(N)[C@@H](C)CC)nn3)CC2)n1 (some centres undefined) | 21.7% | ? | / | / | /
N#C/C(=C(/O)c1ccc(-c2cccc([N+](=O)[O-])c2)o1)c1nc2ccccc2s1 | -6.2% | ? | 35.5µM* | 44.7µM* | 44.7µM*
COC(=O)[C@@]1(Cc2ccc(F)cc2)[C@H]2c3cc(C(=O)N4CCCC4)n(CCCNc4ncc(C(F)(F)F)cc4Cl)c3C[C@H]2CN1C(=O)c1ccccc1 | 4.3% | ? | 3.8% | -35.1% | 31.6µM*
CC1=CN2C(=N)/C(=C/c3ccc([N+](=O)[O-])o3)C(=O)N=C2S1 | ? | 79.4µM* | 35.5µM* | 44.7µM* | ?
COc1cc2ccccc2cc1C(=O)N(CCN(C)C)c1nc2c(C)cccc2s1 | 10.9% | ? | ? | ? | 12.6µM*
O=C(c1cccc(F)c1)N1CCN(c2ccc([N+](=O)[O-])c(N3CCOCC3)c2)CC1 | 36.5% | -3.5%[57.1 µM] | 11.9% | -24.8% | 4.1%[59 µM]
Nc1c2c(=O)oc(-c3ccccc3)cc2nn1-c1ccccc1 | 17.8% | -31.3% | 3.4% | -5.2% | -19.4%[59 µM]

Assay outcomes from PubChem.
